# About 3,300 (8.5%) of roughly 39,000 compounds were called active. This is one part of a sample in which actives are shown more often than they occur.
# Tested on: HepG2
# Assay: cytotoxicity call (relative viability < 0.9)
# Conditions: 10 µM
row,Compound,cytotoxicity call
1,CC(=O)O[C@H]1CCS(=O)(=O)C1,inactive
2,C[C@H](CO)N1C[C@H](C)[C@@H](CN(C)Cc2ccc3c(c2)OCO3)OCCCC[C@H](C)Oc2ccc(NC(=O)CCC(F)(F)F)cc2C1=O,inactive
3,O=C(Nc1cccc2cccnc12)[C@@H]1[C@H](c2ccc3ccccc3c2)CC(=O)N1C(=O)OCc1ccccc1,inactive
4,Cc1noc(C)c1S(=O)(=O)N(C)C[C@@H]1OCCCC[C@@H](C)Oc2ccc(NS(C)(=O)=O)cc2C(=O)N([C@H](C)CO)C[C@H]1C,inactive
5,C[C@H](CO)N1C[C@H](C)[C@H](CN(C)Cc2ccc(Oc3ccccc3)cc2)Oc2c(NS(=O)(=O)c3ccc(F)cc3)cccc2C1=O,inactive
6,CCc1nc2ccc(C(=O)NCc3ccc(OC)cc3)cn2c1N(CC)Cc1cccc(Br)c1,inactive
7,COc1ccc(CN(C)C[C@@H]2Oc3ccc(NC(=O)Nc4ccc(C(F)(F)F)cc4)cc3C(=O)N([C@H](C)CO)C[C@@H]2C)cc1,active
8,C[C@@H]1CN([C@H](C)CO)C(=O)Cc2cc(NS(=O)(=O)c3ccc(Cl)cc3)ccc2O[C@@H]1CN(C)Cc1ccc(Oc2ccccc2)cc1,active
9,C[C@@H]1CN([C@H](C)CO)C(=O)c2cccc(NC(=O)c3cnccn3)c2O[C@H]1CN(C)CC1CCCCC1,inactive
10,C[C@@H]1CN([C@@H](C)CO)C(=O)c2cccc(NC(=O)C3CCOCC3)c2O[C@H]1CN(C)C(=O)Nc1ccc2c(c1)OCO2,inactive
11,C[C@@H]1CCCCO[C@@H](CN(C)Cc2ccc(C(F)(F)F)cc2)[C@H](C)CN([C@@H](C)CO)C(=O)c2cc(NS(=O)(=O)c3ccccc3)ccc2O1,active
12,CN(C)Cc1nc2c([nH]1)c(=O)[nH]c(=O)n2C,active
13,C[C@H](CO)N1C[C@H](C)[C@@H](CN(C)C(=O)Cc2ccccn2)Oc2ncc(C#CC3CCCCC3)cc2C1=O,inactive
14,CN(C)S(=O)(=O)N1CCN(CC(=O)Nc2ccc(Br)cc2)CC1,inactive
15,Cc1ccc(S(=O)(=O)N(C)C[C@@H]2Oc3ccc(NC(=O)Nc4ccc(C(F)(F)F)cc4)cc3CC(=O)N([C@@H](C)CO)C[C@@H]2C)cc1,active
16,C[C@@H]1CCCCO[C@@H](CN(C)S(=O)(=O)c2ccc(Cl)cc2)[C@@H](C)CN([C@H](C)CO)C(=O)c2cc(NC(=O)C3CCCCC3)ccc2O1,inactive
17,NCc1ccc(-c2nc3ccccc3o2)cc1,inactive
18,C[C@@H]1CN([C@H](C)CO)C(=O)CCCn2cc(nn2)CO[C@@H]1CN(C)C(=O)CCCN(C)C,inactive
19,C[C@@H]1CN([C@H](C)CO)C(=O)c2cccc(NC(=O)c3cnccn3)c2O[C@H]1CN(C)Cc1ccncc1,inactive
20,C[C@@H]1CN([C@@H](C)CO)C(=O)Cc2cc(NC(=O)CCC(F)(F)F)ccc2O[C@@H]1CN(C)S(=O)(=O)c1cccs1,inactive
21,COC(=O)Nc1nc2ccc(S(=O)c3ccccc3)cc2[nH]1 (stereo unspecified),active
22,C[C@@H](O)CC1=C[C@H]([C@@H](C)O)OC1=O,inactive

row,Compound,cytotoxicity call
1,O=C(C[C@@H]1CC=CCC[C@H](Cc2ccc(F)cc2)C(=O)OC[C@H](Cc2c[nH]c3ccccc23)NC1=O)N[C@@H](CO)Cc1ccccc1,inactive
2,Nc1ccc(S(=O)(=O)c2ccc(N)cc2)cc1,inactive
3,CC(C)NC(=O)Nc1ccc2c(c1)C(=O)N([C@H](C)CO)C[C@H](C)[C@H](CN(C)C(=O)C1CCCCC1)OCCCC[C@@H](C)O2,inactive
4,CCNC(=O)C[C@@H]1CC[C@H]2[C@@H](COc3ccc(NS(=O)(=O)c4ccccc4C)cc3C(=O)N2C)O1,inactive
5,CCOC(=O)[C@@](C)(N)Cc1ccc(O)c(O)c1,inactive
6,C[C@H](CO)N1C[C@H](C)[C@@H](CN(C)Cc2ccc(-c3ccccc3)cc2)Oc2c(NC(=O)c3ccncc3)cccc2C1=O,active
7,COc1ccc(NC(=O)Nc2ccc3c(c2)CC(=O)N([C@H](C)CO)C[C@@H](C)[C@H](CN(C)CC2CCCCC2)O3)cc1,inactive
8,CC(C)NC(=O)Nc1ccc2c(c1)C(=O)N([C@H](C)CO)C[C@H](C)[C@H](CN(C)Cc1ccc(C(F)(F)F)cc1)OCCCC[C@H](C)O2,inactive
9,C[C@@H]1CCCCO[C@@H](CN(C)CC2CC2)[C@H](C)CN([C@@H](C)CO)C(=O)c2cc(NS(=O)(=O)c3ccc(Cl)cc3)ccc2O1,inactive
10,C[C@@H]1CCCCO[C@@H](CN(C)Cc2ccccc2)[C@H](C)CN([C@H](C)CO)C(=O)c2cc(NC(=O)Nc3cccc4ccccc34)ccc2O1,inactive
11,C[C@@H]1CN([C@H](C)CO)S(=O)(=O)c2ccc(/C=C/c3ccccc3)cc2O[C@@H]1CN(C)C(=O)Nc1cc(F)ccc1F,active
12,C[C@@H]1CN([C@@H](C)CO)C(=O)c2cc(NS(=O)(=O)c3ccc(Cl)cc3)ccc2O[C@@H](C)CCCCO[C@@H]1CN(C)Cc1ccc(C(F)(F)F)cc1,inactive
13,Cc1ccc(N(c2ccc(C)cc2)c2cccnc2)cc1,inactive
14,C[C@@H]1CN([C@@H](C)CO)C(=O)c2cc(NS(=O)(=O)c3ccccc3)ccc2O[C@@H](C)CCCCO[C@@H]1CN(C)C(=O)Nc1cccc2ccccc12,inactive
15,CCS(=O)(=O)NCC[C@@H]1CC[C@@H](NC(=O)C2CC2)[C@@H](CO)O1,inactive
16,C[C@H](CO)N1C[C@H](C)[C@@H](CN(C)Cc2cccc3c2OCCCO3)OCc2cn(nn2)CCCC1=O,inactive
17,C[C@H]1CCCCO[C@@H](CN(C)Cc2ccc3c(c2)OCO3)[C@@H](C)CN([C@@H](C)CO)C(=O)c2cc(NC(=O)Nc3ccc4c(c3)OCO4)ccc2O1,inactive
18,N#C[C@@H]1C(=O)NC(=O)[C@@H](C#N)C12CCCC2,inactive
19,COCC(=O)N1[C@@H]2c3ccc(C4=CCCC4)c(=O)n3C[C@@H]2[C@@H](CO)[C@@H]1C(=O)N1CCN(C)CC1,inactive
20,O=C(C[C@@H]1C[C@H]2c3cc(NC(=O)C4CCOCC4)ccc3O[C@H]2[C@@H](CO)O1)NCCN1CCCCC1,inactive
21,Nc1ccn([C@@H]2O[C@H](CO)[C@H](O)[C@@H]2O)c(=O)n1,inactive
22,O=C(C[C@H]1CC[C@@H](NC(=O)c2cnccn2)[C@@H](CO)O1)NCc1ccccc1F,inactive

row,Compound,cytotoxicity call
1,COc1ccccc1C#Cc1ccc2c(c1)O[C@H](CN(C)Cc1ccncc1)[C@@H](C)CN([C@H](C)CO)S2(=O)=O,inactive
2,C[C@@H]1CN([C@@H](C)CO)C(=O)Cc2cc(NC(=O)Cc3ccccc3)ccc2O[C@@H]1CN(C)Cc1ccc(Oc2ccccc2)cc1,active
3,O=C(C[C@@H]1C[C@H]2c3cc(NC(=O)c4ccc5c(c4)OCO5)ccc3O[C@H]2[C@@H](CO)O1)NCCc1ccccc1,inactive
4,C[C@H](CO)N1C[C@H](C)[C@H](CN(C)CC2CCCCC2)Oc2ccc(NC(=O)Nc3ccc(F)cc3)cc2C1=O,inactive
5,Nc1ccc2c(c1)nc(CO)n2CCO,inactive
6,C[C@@H]1CCCCO[C@H](CN(C)Cc2ccc(Cl)c(Cl)c2)[C@@H](C)CN([C@@H](C)CO)C(=O)c2cc(NC(=O)C3CCCCC3)ccc2O1,active
7,COc1ccc(NC(=O)Nc2ccc3c(c2)C(=O)N([C@@H](C)CO)C[C@@H](C)[C@@H](CN(C)C(=O)C2CCCCC2)OCCCC[C@@H](C)O3)cc1,inactive
8,C[C@H](CO)N1C[C@H](C)[C@@H](CN(C)C(=O)Nc2ccc(F)cc2)Oc2c(NS(C)(=O)=O)cccc2C1=O,inactive
9,COc1cc2nc(N3CCN(C(=O)C4CCCO4)CC3)nc(N)c2cc1OC.Cl (stereo unspecified),active
10,C[C@@H]1CCCCO[C@H](CN(C)Cc2ccc(C(F)(F)F)cc2)[C@@H](C)CN([C@@H](C)CO)C(=O)c2cc(NC(=O)Cc3ccccc3)ccc2O1,inactive
11,C[C@H](CO)N1C[C@H](C)[C@@H](CN(C)Cc2ccccc2)Oc2cc(C#CC(C)(C)O)ccc2S1(=O)=O,inactive
12,C[C@@H]1CCCCO[C@H](CN(C)CC2CCCCC2)[C@@H](C)CN([C@H](C)CO)C(=O)c2cc(NS(=O)(=O)c3ccc(Cl)cc3)ccc2O1,inactive
13,C[C@@H]1CN([C@@H](C)CO)C(=O)c2cc(NC(=O)Nc3ccc4c(c3)OCO4)ccc2O[C@@H](C)CCCCO[C@@H]1CN(C)CC1CCCCC1,inactive
14,COCc1cc(C)nc(N)c1C#N,inactive
15,C[C@H]1CN([C@@H](C)CO)C(=O)Cc2cc(NC(=O)Nc3cccc4ccccc34)ccc2O[C@@H]1CN(C)C(=O)NC1CCCCC1,inactive
16,C[C@@H]1CCCCO[C@@H](CN(C)S(=O)(=O)c2cccs2)[C@H](C)CN([C@@H](C)CO)C(=O)c2cc(NS(=O)(=O)c3cn(C)cn3)ccc2O1,inactive
17,Cc1noc(C)c1S(=O)(=O)Nc1cccc2c1O[C@@H](CN(C)S(=O)(=O)c1ccc(F)cc1)[C@@H](C)CN([C@H](C)CO)C2=O,inactive
18,C[C@@H]1CN([C@@H](C)CO)C(=O)c2cc(NC(=O)Cc3ccccc3)ccc2O[C@@H]1CN(C)Cc1ccc(Oc2ccccc2)cc1,active
19,CNC[C@@H]1Oc2cc(C#CC(C)(C)O)ccc2S(=O)(=O)N([C@@H](C)CO)C[C@@H]1C,inactive
20,COCC(=O)N1C[C@@H](C)[C@H](OC)CN(C)C(=O)c2ccc(NC(=O)c3ccc(F)cc3)cc2OC[C@H]1C,inactive
21,CCOC(=O)C(=O)c1csc(NC=O)n1,inactive
22,C[C@@H]1CN([C@@H](C)CO)C(=O)c2cc(NC(=O)Nc3ccc(F)cc3)ccc2O[C@H]1CN(C)S(C)(=O)=O,inactive
